The values below come from paper PMC5540273 (PLoS ONE, 2017).

Details in all cases: concentration: 1 μM, replicates: in singlicate; n = 1
Experiment [1] relates to T1, MINK.
T1 construct: gene MINK1

Experiment [2] has as its system MKK7.
For experiment [3], the system named is MKNK1.
Experiment [4] has as its system MKNK2.
For experiment [5], the system named is T2, MLCK.
T2 construct: gene MYLK3

Experiment [6] deals with T3, MLK1.
T3 construct: gene MAP3K9

The test system of experiment [7] is MLK2.
The subject of experiment [8] is MLK3.
Experiment [9] deals with MRCKA.
The subject of experiment [10] is T4, MRCKB.
T4 construct: gene CDC42BPB
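Note: KINOMEscan kinase panel screen.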

Turning to `COc1ccc(Nc2nccc(N3CCC(NC(=O)C(C)c4ccc(Cl)cc4)C3)n2)cc1` (centres unmarked) [GSK1379735], the “%Inh” value in [1] was 1%; in [2], 10%; in experiment [3], 12%; in experiment [4], 2%; in experiment [5], 14%; in [6] it was 0%. Moreover, the “%Inh” value in experiment [7] came to 43%; in [8], 21%; in experiment [9], 15%; in experiment [10] it was 2%.

As for `COC(=O)c1cccc(NC(=O)NC2CCN(c3ccnc(Nc4ccc(OC)cc4)n3)C2)c1` (centres unmarked) [GSK1379746], the “%Inh” value in experiment [1] is given as 0%; in experiment [2], 7%; in experiment [3] it was 3%; in experiment [4], 2%; in [5], 4%; in experiment [6], 0%. Further, the “%Inh” value in experiment [7] is given as 0%; in experiment [8], 0%; in experiment [9] it was 24%; in experiment [10], 0%.

As to `CNC(=O)c1ccc(C)c(-n2c(C)cc(OCc3ccc(F)cc3F)c(Br)c2=O)c1`, the “%Inh” value in experiment [1] is listed as 0%; in experiment [2] it was 0%; in [3], 0%; in experiment [4] it was 100%; in [5], 0%; in experiment [6] it was 0%. Also, the “%Inh” value in [7] was 0%; in experiment [8], 19%; in [9] it was 0%; in experiment [10], 8%.

Turning to `Cc1ccc(-c2nc(Nc3ccncc3)c3ccccc3n2)s1` [GSK189015], the “%Inh” value in experiment [1] was 2%; in experiment [2] it was 0%; in experiment [3], 5%; in experiment [4] it was 17%; in [5], 14%; in [6], 6%. Also, the “%Inh” value in [7] is given as 49%; in experiment [8], 5%; in experiment [9] it was 24%; in [10], 21%.

Consider `Cc1ccc(NC(=O)Nc2ccccc2F)cc1-c1ccc(C(=O)Nc2ccncc2)cc1` [GSK1398477], for which the “%Inh” value stood at 0% in [1]; 0% in experiment [2]; 4% in [3]; 0% in experiment [4]; 11% in experiment [5]; 4% in experiment [6]. The “%Inh” value amounted to 17% in [7], 33% in [8], 17% in experiment [9] and 30% in experiment [10].

As for `O=c1cc(N2CCOCC2)nc2n(Cc3ccccc3F)ccn12` [GSK2297428], the “%Inh” value was 8% in [1]; 0% in experiment [2]; 0% in experiment [3]; 0% in [4]; 0% in experiment [5]; 0% in [6]. For the same molecule, the “%Inh” value in experiment [7] was 0%; in experiment [8], 38%; in experiment [9], 4%; in experiment [10] it was 0%.

With `Fc1ccc(-c2nn3cccc(F)c3c2-c2ccncc2)cc1` [GW475620], the “%Inh” value in experiment [1] is listed as 27%; in [2], 16%; in experiment [3] it was 0%; in [4], 0%; in experiment [5], 0%; in experiment [6], 2%. For the same molecule, the “%Inh” value is 31% in experiment [7], 18% in experiment [8], 23% in experiment [9] and 34% in [10].

Take `Fc1ccc(-c2nc3n(c2-c2ccncc2)CCS3)cc1` [GI98581]: the “%Inh” value is 45% in experiment [1]; 0% in experiment [2]; 0% in [3]; 2% in [4]; 15% in [5]; 3% in experiment [6]. Also, the “%Inh” value was 19% in experiment [7], 21% in [8], 2% in experiment [9] and 25% in experiment [10].

For the molecule `COc1ccc(-c2coc3ccc(-c4nnc(C)o4)cc23)cc1`, the “%Inh” value in experiment [1], in experiment [2], in experiment [3], in experiment [4], in experiment [5] and in experiment [6] was 0% in each case. For the same molecule, the “%Inh” value in experiment [7] turned out to be 5%; in [8], 1%; in experiment [9], 0%; in experiment [10], 0%.

For `CC(C)c1ccc(O)cc1Nc1ccnc2ccc(C(F)(F)F)cc12` [GW482059], the “%Inh” value in experiment [1] was 0%; in experiment [2] it was 0%; in [3], 2%; in experiment [4] it was 10%; in [5], 0%; in [6], 0%. Further, the “%Inh” value in experiment [7] amounted to 5%; in experiment [8], 13%; in [9], 0%; in [10] it was 0%.

Consider `CC(=O)c1cccc(NC(=O)NC2CCN(c3ccnc(Nc4ccc(F)cc4)n3)C2)c1` (centres unmarked) [GSK1379710], for which the “%Inh” value is 11% in experiment [1]; 0% in experiment [2]; 27% in experiment [3]; 0% in experiment [4]; 0% in experiment [5]; 0% in [6]. The “%Inh” value in experiment [7] came out at 0%; in experiment [8], 3%; in [9], 20%; in experiment [10], 0%.

Regarding `Cn1cncc1-c1cc2c(Nc3ccc(OCc4ccccc4)cc3)ncnc2cn1` [GW281179], the “%Inh” value in experiment [1] came to 0%; in [2], 11%; in [3], 0%; in experiment [4], 47%; in experiment [5] it was 0%; in [6] it was 0%. Besides, the “%Inh” value is 0% in experiment [7], 15% in experiment [8], 21% in experiment [9] and 0% in experiment [10].

With `CS(=O)(=O)Cc1ccc(Nc2nccc(-c3c(-c4cccc(NC(=O)C5CCCCC5)c4)nn4ncccc34)n2)cc1` [GSK350559], the “%Inh” value in experiment [1] is listed as 0%; in [2], 21%; in [3], 25%; in experiment [4], 13%; in experiment [5] it was 3%; in experiment [6], 2%. In addition, the “%Inh” value in [7] came out at 7%; in [8] it was 13%; in [9] it was 0%; in experiment [10] it was 0%.

Take `COc1ccc2cc(-c3nc(-c4ccccc4C(C)C)[nH]c3-c3ccncc3)ccc2c1` [SB-660566]: the “%Inh” value in [1] is 0%; in [2], 0%; in [3], 5%; in [4] it was 22%; in [5] it was 6%; in experiment [6], 0%. Further, the “%Inh” value amounted to 0% in [7], 0% in [8], 4% in experiment [9] and 1% in experiment [10].

With `COC(=O)C(Cc1ccccc1)NC(=O)NC1CCN(c2ccnc(Nc3ccc(F)cc3)n2)C1` (centres unmarked) [GSK1379714], the “%Inh” value in experiment [1] was found to be 2%; in experiment [2], 0%; in [3], 0%; in [4], 0%; in experiment [5], 5%; in [6], 0%. Further, the “%Inh” value in experiment [7] was 0%; in [8], 15%; in [9] it was 22%; in experiment [10] it was 0%.

Regarding `FC(F)(F)c1ccccc1-c1cc(-c2c[nH]nc2-c2ccccn2)ccn1` [GW679396], the “%Inh” value in experiment [1] is 11%; in experiment [2], 0%; in experiment [3] it was 5%; in [4], 0%; in experiment [5], 4%; in experiment [6], 0%. Besides, the “%Inh” value in experiment [7] turned out to be 0%; in experiment [8] it was 1%; in experiment [9], 0%; in experiment [10] it was 0%.

Consider `COC(=O)c1cccc(NC(=O)NC2CCN(c3ccnc(Nc4ccc(F)cc4)n3)C2)c1` (centres unmarked) [GSK1379725], for which the “%Inh” value in [1] stood at 0%; in experiment [2] it was 0%; in [3], 0%; in experiment [4] it was 1%; in experiment [5], 0%; in [6], 0%. Moreover, the “%Inh” value in [7] amounted to 0%; in experiment [8], 0%; in experiment [9], 4%; in experiment [10], 0%.
